Results filed as inconclusive are left out. A number with no mark means an inactive call. The call rests on the fitted dose curve; in most records, active means well fitted curve in the direction sought with a large enough effect; inconclusive means small, poorly fitted or top-dose-only effect, or another doubt; inactive means no such curve, though single readings can be large or run the other way. Numbered stars: 1 amine (or outer) side, 2 acyl side, 3 side chain; on linkers, the order of the positions; unused ones are H or OH. Bridge positions count the residues as written; N and C are the ends. Square brackets hold non-standard residues; d marks the D form. Peptide text beside a SMILES is read from it. I, II: the chains in the order shown. Actinocin(9to1) = Cc1c2oc3c(C)ccc(C(=O)[*:1])c3nc-2c(C(=O)[*:2])c(N)c1=O; NMeV = CN[C@H](C(=O)O)C(C)C; Sar = CNCC(=O)O
target: Protein phosphatase 1D (Homo sapiens) (UniProt O15297); test: Rhodamine-PBP qHTS Assay for Modulators of WT P53-Induced Phosphatase 1 (WIP1) (AID 1347425); conditions: recombinant WIP1, Rhodamine-PBP phosphate fluorescence, real-time; series mostly up to 57.5 µM; activity change, negative = inhibition: at the top concentration
Text: Assay Provider (PI): Nathan Coussens Ph.D.
National Center for Advancing Translational Sciences (NCATS), Rockville, MD
National Institute of Health (NIH), Bethesda, Maryland
WT P53-Induced Phosphatase 1 (WIP1) is a member of the magnesium-dependent serine/threonine protein phosphatase (PPM) family and is induced by P53 in response to DNA damage. In several human cancers, the WIP1 protein is overexpressed, which is generally associated with a worse prognosis. Although WIP1 is an attractive therapeutic target, no potent, selective, and bioactive small-molecule modulator with favorable pharmacokinetics has been reported. Phosphatase enzymes are among the most challenging targets for small molecules because of the difficulty of achieving both modulator selectivity and bioavailability. Another major obstacle has been the availability of robust and physiologically relevant phosphatase assays that are suitable for high-throughput screening.
Here, we describe two orthogonal biochemical WIP1 activity assays that utilize phosphopeptides from native WIP1 substrates. We optimized a RapidFire MS assay to quantify the enzymatically dephosphorylated peptide reaction product in a 384-well format. Additionally, a redshifted Rhodamine-PBP fluorescence assay was optimized in a 1,536-well format to enable real-time WIP1 activity measurements through the detection of the orthogonal reaction product, Pi. We validated these two optimized assays by quantitative high-throughput screening against the National Center for Advancing Translational Sciences (NCATS) Pharmaceutical Collection and used secondary assays to confirm and evaluate inhibitors identified in the primary screen.
SEQUENCE No. (e.g., 1, 2, 3, etc.); […] (e.g., Cells, Incubation, Reagent, etc.); VALUE; DESCRIPTION
1; Reagent; 3 uL; WIP1 (6.7 nM), Rh-PBP (13.3 uM), columns 1-48
3; Library Compounds; 23 nL; NCATS Pharmaceutical Collection, column 5-48
4; Control Compounds; DMSO in column 2, GSK2830371 (57.5 uM, final) in 3-fold serial dilutions in column 3, GSK2830371 (1.15 uM, final) in column 4
5; Time; 1 hr; incubation
6; Detection; fluorescence (f0); ViewLux, excitation filter = 525 nm, emission filter = 598 nm
7; Reagent; 1 uL; VEPP-pS-QETFS (40 uM), columns 2-48
8; Detection; fluorescence (f1); ViewLux, excitation filter = 525 nm, emission filter = 598 nm
NOTES (numbers refer to sequence above)
1 & 2; Black medium binding Greiner 1536-well plates (# 789176-F); assay buffer: 50 mM Tris-HCl pH 7.5, 30 mM MgCl2, 1mM TCEP, 0.1 mM EGTA, 75 ug/mL BSA; dispensed with a BioRaptr liquid handler (Beckman Coulter).
3 & 4; Kalypsys pintool (equipped with 1536 pinhead, Wako USA) transfer. Tip wash sequence: DMSO, methanol, 3 sec vacuum dry.
5; Room temperature incubation.
7; VEPPL-pS-QETFS in assay buffer dispensed with a BioRaptr; final reaction conditions: 5 nM WIP1, 10 uM VEPPL-pS-QETFS, 10 uM Rh-PBP, 50 mM Tris-HCl pH 7.5, 30 mM MgCl2, 1 mM TCEP, 0.1 mM EGTA, 75 ug/mL BSA.
8; Measurement taken at 1 min intervals for 11 min. Delta readout = f1 - f0.

Chain of Protein phosphatase 1D (Homo sapiens) (O15297 whole entry, looked up): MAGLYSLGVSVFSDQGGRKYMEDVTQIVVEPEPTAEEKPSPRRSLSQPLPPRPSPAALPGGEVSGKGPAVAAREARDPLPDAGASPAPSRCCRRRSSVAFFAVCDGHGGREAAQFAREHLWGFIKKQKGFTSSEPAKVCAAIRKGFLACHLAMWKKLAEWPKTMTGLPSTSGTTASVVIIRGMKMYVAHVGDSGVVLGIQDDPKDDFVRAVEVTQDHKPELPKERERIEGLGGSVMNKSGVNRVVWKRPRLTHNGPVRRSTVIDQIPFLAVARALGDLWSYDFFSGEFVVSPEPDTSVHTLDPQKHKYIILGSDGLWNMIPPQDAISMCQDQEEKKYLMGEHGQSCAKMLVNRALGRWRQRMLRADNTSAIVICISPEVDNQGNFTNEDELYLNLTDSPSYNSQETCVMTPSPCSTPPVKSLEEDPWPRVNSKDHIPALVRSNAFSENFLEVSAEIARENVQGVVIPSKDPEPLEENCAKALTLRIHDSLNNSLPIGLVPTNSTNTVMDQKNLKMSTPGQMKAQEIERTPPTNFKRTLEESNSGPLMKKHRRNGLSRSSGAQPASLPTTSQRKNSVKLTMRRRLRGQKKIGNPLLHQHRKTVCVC

Row | Structure (SMILES) | activity change, negative = inhibition
1 | CC1(C)OC[C@@H](COC(=O)CCc2ccc(OC[C@@H](O)CNCCNC(=O)N3CCOCC3)cc2)O1 | -5.56%
2 | Oc1c(I)cc(Cl)c2cccnc12 | 6.49%
3 | CC(=O)[C@H]1CC[C@H]2[C@@H]3C[C@H](C)C4=CC(=O)CC[C@]4(C)[C@H]3[C@@H](O)C[C@]12C | 24.6%
4 | CN(C)CC/C=C1/c2ccccc2COc2ccc(CC(=O)O)cc21 | 7.21%
5 | O=c1ccc2ccccc2o1 | 5.64%
6 | O=C1OC(c2ccc(O)cc2)(c2ccc(O)cc2)c2ccccc21 | -0.897%
7 | CN=C(NC#N)Nc1ccc(C2=NNC(=O)CC2C)cc1 (stereo not given) | 6.49%
8 | C[C@H]1[C@H](NC(=O)/C(=N/OC(C)(C)C(=O)O)c2csc(N)n2)C(=O)N1S(=O)(=O)O (stereo in doubt) | 1.18%
9 | CN1CCC[C@@H]1c1cccnc1 | -20.8%
10 | CCOC(=O)OC(C)OC1=C(C(=O)Nc2ccccn2)N(C)S(=O)(=O)c2ccccc21 (stereo not given) | 12.5%
11 | CC(C)COC(=O)c1ccc(N)cc1 | 1.83%
12 | CNC(=O)CN(CCN(CCN(CC(=O)[O-])CC(=O)NC)CC(=O)[O-])CC(=O)[O-].O.[Gd+3] | 1.62%
13 | Cc1c(N(C)CS(=O)(=O)O)c(=O)n(-c2ccccc2)n1C | 4.56%
14 | COc1ccc(CN2CCN(C(c3ccc(F)cc3)c3ccc(F)cc3)CC2)c(OC)c1OC | 23.9%
15 | CC(O)C(=O)O (stereo not given) | -4.99%
16 | Nc1ccc(/C=C/c2ccc(N)cc2S(=O)(=O)O)c(S(=O)(=O)O)c1 | 11.7% [at 0.575 µM]
17 | Cc1c(C)n(Cc2ccccc2)c2ccc(C(=O)OCCN(C)C)cc12 | 19.6%
18 | OC[C@H]1O[C@@H](n2cnc3c(=S)nc[nH]c32)[C@H](O)[C@@H]1O | 12.6%
19 | CC1(C)O[C@@H]2C[C@H]3[C@@H]4C[C@H](F)C5=CC(=O)CC[C@]5(C)[C@H]4[C@@H](O)C[C@]3(C)[C@]2(C(=O)CO)O1 | 0.772%
20 | Cc1c2oc3c(C)ccc(C(=O)N[C@@H]4C(=O)N[C@H](C(C)C)C(=O)N5CCC[C@H]5C(=O)N(C)CC(=O)N(C)[C@@H](C(C)C)C(=O)O[C@@H]4C)c3nc-2c(C(=O)N[C@@H]2C(=O)N[C@H](C(C)C)C(=O)N3CCC[C@H]3C(=O)N(C)CC(=O)N(C)[C@@H](C(C)C)C(=O)O[C@@H]2C)c(N)c1=O (I: T[dV]P[Sar][NMeV] / II: T[dV]P[Sar][NMeV]; ester I:1-I:C, II:1-II:C; linker I:N-II:N via Actinocin(9to1)) | 9.5%

Row | Structure (SMILES) | activity change, negative = inhibition
21 | CN1CCCC(CC2c3ccccc3Sc3ccccc32)C1 (stereo not given) | 31.1%
22 | CC(=O)OCC(=O)[C@@]1(OC(C)=O)[C@@H](C)C[C@H]2[C@@H]3C[C@H](F)C4=CC(=O)C=C[C@]4(C)[C@@]3(F)[C@@H](O)C[C@@]21C | 15.3%
23 | Nc1ccc(C(=O)O)cc1 | 5.56%
24 | NC(CS)C(=O)O (stereo not given) | 15.3%
25 | Cc1cc2c(cc1CC(=O)c1sccc1S(=O)(=O)Nc1onc(C)c1Cl)OCO2 | -24.8%
26 | Cc1cc(=O)n(-c2ccccc2)n1C | 0.541%
27 | CCCCCCCCCCCCCCCCOP(=O)([O-])OCC[N+](C)(C)C | 18.1%
28 | C[C@H](O)C(=O)Nc1c(I)c(C(=O)NC(CO)CO)c(I)c(C(=O)NC(CO)CO)c1I | 5.56%
29 | OC[C@@H](O)[C@@H](O[C@@H]1O[C@H](CO)[C@H](O)[C@H](O)[C@H]1O)[C@H](O)[C@@H](O)CO | 11.7%
30 | COc1cc(/C=C/C(=O)O[C@H]2CC[C@]34C[C@]35CC[C@]3(C)[C@@H]([C@H](C)CCC=C(C)C)CC[C@@]3(C)[C@@H]5CC[C@H]4C2(C)C)ccc1O | 0.395%
31 | COc1ccc(C2C(=O)c3ccccc3C2=O)cc1 | 15.8%
32 | O=C(O)CCCCC(=O)O | 4.7%
33 | CC(Cc1cccc(C(F)(F)F)c1)NCCOC(=O)c1ccccc1 (stereo not given) | 25.6%
34 | CCCCCC=CCC=CCCCCCCCC(=O)OCC | 26.2%
35 | CC(C)(CO)[C@@H](O)C(=O)NCCCO | 7.72%
36 | O=C(OCCOCCO)c1ccccc1Nc1cccc(C(F)(F)F)c1 | 4.27%
37 | CC(C)NC[C@@H](O)COc1cccc2ccccc12 | -8.15%
38 | NC(=NCCCCCCN=C(N)/N=C(\N)Nc1ccc(Cl)cc1)/N=C(\N)Nc1ccc(Cl)cc1 | 18.6%
39 | Cc1c(C(N)=O)cc([N+](=O)[O-])cc1[N+](=O)[O-] | -14.4%
40 | CC(=O)OCC(=O)[C@@]1(O)CC[C@H]2[C@@H]3CCC4=CC(=O)C=C[C@]4(C)[C@H]3[C@@H](O)C[C@@]21C | 15%
